# Laboratory results published in PMC5540273 (PLoS ONE, 2017).
# Columns and labels:
# [1] = system: T1, RSK1(Kin.Dom.2-C-terminal)
# T1 construct: gene RPS6KA1
# [2] = system: T2, RSK4(Kin.Dom.2-C-terminal)
# T2 construct: gene RPS6KA6
# 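Note: kd values determined as follow-up on hits from a single-replicate KINOMEscan panel screen.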
smiles,measurement,setting,value
CCCCCc1nc2c(N)ncnc2n1CCCCC [SKF-97255],Kd,ROCK1,280 nM
CNc1ncnc2[nH]ncc12 [SKF-18355],Kd,ROCK1,380 nM
same,Kd,ROCK2,330 nM
CC(C)(C)n1cnc2c(N)ncnc21 [SKF-97359],Kd,[1],> 10 µM
same,Kd,SgK110,> 10 µM
CN1c2ccc(NCc3ccc(F)cc3)cc2-c2c(cnn2C)S1(=O)=O,Kd,[2],> 10 µM
CN1c2ccc(CNc3ccc(F)cc3)cc2-c2c(cnn2C)S1(=O)=O,Kd,SGK2,> 10 µM
CSc1ccc(-c2cc3ncnc(SCC(=O)O)c3s2)cc1,Kd,SRPK2,> 10 µM
COc1ccc(Nc2nccc(N3CCC(NC(=O)Nc4cc(C)ccc4C)C3)n2)cc1 (centres unmarked) [GSK1379741],Kd,STK36,1600 nM
Cn1ccc2ncnc(Oc3ccc(NC(=O)Nc4ccncc4)c(Cl)c3)c21,Kd,STK39,> 10 µM
O=C(NCCNc1ccnc(Nc2ccc(F)cc2)n1)c1cc2ccccc2s1 [GSK1379874],Kd,TESK1,> 10 µM
